According to PubChem BioAssay (NCI):
About 79,000 compounds went through this panel and 15% of them were active in at least one assay; those are over-represented in the sample as a whole. Calls of active or inactive are those of the source. No stated cut-off is given here; in the data, active means growth inhibition above about 70%; inactive means the rest.

Tests used:
[1] = NCI Yeast Anticancer Drug Screen. Data for the rad52 strain (AID 147);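 further: 0% = growth of vehicle-treated control cultures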; conditions: S. cerevisiae rad52 mutant growth inhibition, active compounds read high
Summary of the method: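 Inhibition of yeast growth, referenced to vehicle controls, was the measured output for a strain with defective DNA damage repair.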

[2] = NCI Yeast Anticancer Drug Screen. Data for the wt1 strain (AID 149);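 further: 0% = growth of vehicle-treated wt1 cultures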; conditions: S. cerevisiae wt1 strain (SPY 50644) growth inhibition, active compounds read high
Summary of the method: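 Measured: growth of wt1 yeast under compound versus vehicle treatment, reported as inhibition.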

[3] = NCI Yeast Anticancer Drug Screen. Data for the rad50EPP+ strain (AID 151);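 further: 0% = growth of vehicle-treated control cultures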; conditions: S. cerevisiae rad50 mutant strain, active compounds read high
Summary of the method: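 Genetically defined yeast (rad50EPP+, DNA damage repair alteration) is grown with compound, and inhibition of growth is expressed relative to vehicle-treated controls.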

[4] = NCI Yeast Anticancer Drug Screen. Data for the mgt1 strain (AID 153); conditions: S. cerevisiae mgt1 mutant growth inhibition, active compounds read high
Summary of the method: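 In the mgt1 strain, test compounds were added and growth inhibition was determined relative to vehicle-treated controls.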

[5] = NCI Yeast Anticancer Drug Screen. Data for the rad50 strain (AID 155);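 further: 0% = growth of vehicle-only cultures of the same strain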; conditions: S. cerevisiae rad50 strain growth inhibition, active compounds read high
Summary of the method: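 Growth of the mutant yeast was measured after compound exposure and referenced to vehicle-treated cultures.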

[6] = NCI Yeast Anticancer Drug Screen. Data for the mec2-1 strain (AID 157); conditions: S. cerevisiae mec2-1 strain, active compounds read high
Summary of the method: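 Each compound was tested on mec2-1 yeast, a strain altered in DNA damage repair or cell cycle control. Growth inhibition is reported relative to vehicle.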

[7] = NCI Yeast Anticancer Drug Screen. Data for the rad14 strain (AID 159);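 further: 0% = growth of vehicle-treated control cultures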; conditions: S. cerevisiae rad14 strain growth inhibition, active compounds read high
Summary of the method: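 Here, inhibition of yeast growth was measured after compound exposure, using a strain with a genetic defect in DNA damage repair and vehicle-treated cultures as the reference.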

[8] = NCI Yeast Anticancer Drug Screen. Data for the sgs1 mgt1 strain (AID 161);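 further: 0% = growth of cultures given vehicle only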; conditions: S. cerevisiae sgs1 mgt1 strain, active compounds read high
Summary of the method: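 Mutant yeast exposed to compound; growth scored against vehicle-only wells.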

[9] = NCI Yeast Anticancer Drug Screen. Data for the CLN2oe strain (AID 163);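 further: 0% = growth of vehicle-only control cultures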; conditions: S. cerevisiae CLN2oe strain, active compounds read high
Summary of the method: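 First, the altered yeast strain was treated with each compound; second, its growth was measured; finally, inhibition was derived by comparison with vehicle controls.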

[10] = NCI Yeast Anticancer Drug Screen. Data for the cln2 rad14 strain (AID 165);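 further: 0% = growth equal to vehicle treated cultures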; conditions: S. cerevisiae cln2 rad14 strain, active compounds read high
Summary of the method: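 Test compounds were added to cln2 rad14 yeast cultures; inhibition of growth was then determined by comparison with vehicle treatment.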

[11] = NCI Yeast Anticancer Drug Screen. Data for the bub3 strain (AID 167); conditions: S. cerevisiae bub3 mutant strain, active compounds read high
Summary of the method: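 Whole-cell yeast assay. The mutant strain was incubated with compounds, and growth inhibition was determined by comparison with vehicle-treated cells.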

[12] = NCI Yeast Anticancer Drug Screen. Data for the wt2 strain (AID 169);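 further: 0% = growth of vehicle-treated yeast cultures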; conditions: S. cerevisiae wt2 strain growth inhibition, active compounds read high
Summary of the method: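 The panel's yeast strains carry defined changes in DNA repair or cell cycle genes. Each strain is grown with compound, and growth loss is scored relative to vehicle.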

[13] = NCI Yeast Anticancer Drug Screen. Data for the mlh1 strain (AID 171);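 further: 0% = growth of vehicle-treated control cultures of the same strain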; conditions: S. cerevisiae mlh1 strain growth inhibition, active compounds read high
Summary of the method: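 Inhibition values reflect reduced yeast growth in the presence of compound, referenced to vehicle controls, using a strain chosen for its alteration in DNA repair or cell cycle control.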

[14] = NCI Yeast Anticancer Drug Screen. Data for the sgs1 strain (AID 173);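 further: 0% = growth of vehicle-only control cultures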; conditions: S. cerevisiae sgs1 mutant, active compounds read high
Summary of the method: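 Vehicle-treated cultures served as reference for growth inhibition of a yeast strain altered in DNA damage repair or cell cycle control after compound exposure.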

[15] = NCI Yeast Anticancer Drug Screen. Data for the mlh1 rad18 strain (AID 175); conditions: S. cerevisiae mlh1 rad18 strain growth inhibition, active compounds read high
Summary of the method: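 Inhibition values reflect reduced growth of mutant yeast versus vehicle-treated controls following compound exposure; the mutations affect DNA damage repair.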

[16] = NCI Yeast Anticancer Drug Screen. Data for the rad18 strain (AID 177); conditions: S. cerevisiae rad18 mutant growth inhibition, active compounds read high
Summary of the method: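 Steps: expose repair-mutant yeast to compound; measure growth; express as inhibition relative to vehicle control.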

[17] = at 5.0 µM (retest, dose inferred, filed as 0.5)
[18] = at 50.0 µM (retest, dose inferred, filed as 5.0)

Measured: growth inhibition

Cn1c2nc3ccccc3c-2nc2ccccc21
active: [1]; at 3.7 µM 88% | [1]; at 11.0 µM 97% | [1]; at 33.0 µM 98% | [1]; at 100.0 µM 98% | [2]; at 11.0 µM 79% | [2]; at 33.0 µM 96% | [2]; at 100.0 µM 97% | [3]; at 3.7 µM 93% | [3]; at 11.0 µM 98% | [3]; at 33.0 µM 98% | [3]; at 100.0 µM 98% | [4]; at 11.0 µM 80% | [4]; at 33.0 µM 97% | [4]; at 100.0 µM 97% | [5]; at 3.7 µM 81% | [5]; [17] 75% | [5]; at 11.0 µM 95% | [5]; at 33.0 µM 97% | [5]; [18] 97% | [5]; at 50.0 µM 98.6% | [5]; at 100.0 µM 96% | [6]; at 11.0 µM 87% | [6]; at 33.0 µM 97% | [6]; [18] 98% | [6]; at 50.0 µM 96% | [6]; at 100.0 µM 98% | [7]; at 11.0 µM 82% | [7]; at 33.0 µM 97% | [7]; at 100.0 µM 98% | [8]; [18] 95% | [8]; at 50.0 µM 97.9% | [9]; at 11.0 µM 91% | [9]; at 33.0 µM 97% | [9]; at 100.0 µM 97% | [10]; [18] 96% | [10]; at 50.0 µM 96.2% | [11]; at 11.0 µM 88% | [11]; at 33.0 µM 96% | [11]; [18] 97% | [11]; at 50.0 µM 98.2% | [11]; at 100.0 µM 94% | [12]; at 11.0 µM 83% | [12]; at 33.0 µM 96% | [12]; at 100.0 µM 96% | [13]; at 11.0 µM 91% | [13]; at 33.0 µM 97% | [13]; at 100.0 µM 97% | [14]; at 11.0 µM 88% | [14]; at 33.0 µM 97% | [14]; at 100.0 µM 97% | [15]; [18] 98% | [15]; at 50.0 µM 98.1% | [16]; at 11.0 µM 90% | [16]; at 33.0 µM 97% | [16]; at 100.0 µM 93%
inactive: [1]; at 1.2 µM 25% | [2]; at 1.2 µM 6% | [2]; at 3.7 µM 29% | [3]; at 1.2 µM 52% | [4]; at 1.2 µM 4% | [4]; at 3.7 µM 29% | [5]; at 1.2 µM 27% | [6]; at 1.2 µM 10% | [6]; at 3.7 µM 41% | [6]; [17] 33% | [7]; at 1.2 µM 8% | [7]; at 3.7 µM 31% | [8]; [17] 39% | [9]; at 1.2 µM 19% | [9]; at 3.7 µM 46% | [10]; [17] 32% | [11]; at 1.2 µM -5% | [11]; at 3.7 µM 22% | [11]; [17] 16% | [12]; at 1.2 µM 7% | [12]; at 3.7 µM 33% | [13]; at 1.2 µM 9% | [13]; at 3.7 µM 46% | [14]; at 1.2 µM 8% | [14]; at 3.7 µM 42% | [15]; [17] 45% | [16]; at 1.2 µM 8% | [16]; at 3.7 µM 42%

S=C(S)NCC1CCC(CNC(=S)S)CC1 (stereo not drawn)
active: [1]; at 100.0 µM 81% | [2]; at 100.0 µM 77% | [3]; at 100.0 µM 81% | [4]; at 100.0 µM 89% | [5]; [18] 98% | [5]; at 100.0 µM 83% | [6]; [18] 98% | [6]; at 100.0 µM 94% | [7]; at 100.0 µM 92% | [9]; at 100.0 µM 70% | [11]; [18] 77% | [11]; at 100.0 µM 93%
inactive: [1]; at 1.2 µM -10% | [1]; at 3.7 µM -12% | [1]; at 11.0 µM -12% | [1]; at 33.0 µM 20% | [2]; at 1.2 µM -11% | [2]; at 3.7 µM -5% | [2]; at 11.0 µM -5% | [2]; at 33.0 µM 20% | [3]; at 1.2 µM -3% | [3]; at 3.7 µM 3% | [3]; at 11.0 µM 24% | [3]; at 33.0 µM 41% | [4]; at 1.2 µM -8% | [4]; at 3.7 µM 0% | [4]; at 11.0 µM 5% | [4]; at 33.0 µM 18% | [5]; at 1.2 µM 8% | [5]; at 3.7 µM 3% | [5]; [17] 31% | [5]; at 11.0 µM -4% | [5]; at 33.0 µM 22% | [5]; at 50.0 µM 67% | [6]; at 1.2 µM -9% | [6]; at 3.7 µM -2% | [6]; [17] 64% | [6]; at 11.0 µM 5% | [6]; at 33.0 µM 43% | [6]; at 50.0 µM 59.1% | [7]; at 1.2 µM 13% | [7]; at 3.7 µM 19% | [7]; at 11.0 µM 13% | [7]; at 33.0 µM 27% | [8]; [17] -13% | [8]; [18] 61% | [9]; at 1.2 µM 0% | [9]; at 3.7 µM 12% | [9]; at 11.0 µM 13% | [9]; at 33.0 µM 18% | [10]; [17] -7% | [10]; [18] 46% | [11]; at 1.2 µM 16% | [11]; at 3.7 µM -10% | [11]; [17] 19% | [11]; at 11.0 µM 19% | [11]; at 33.0 µM 63% | [12]; at 1.2 µM -15% | [12]; at 3.7 µM -20% | [12]; at 11.0 µM -13%
